The panel holds about 79,000 compounds, 15% with a hit somewhere; the sample as a whole holds those more often. Unmarked numbers belong to inactive results. The source made the active and inactive calls. Cut-off read from the data, not from the text of the source: active = growth inhibition above about 70%; inactive = the rest.
What was measured:
[1] = NCI Yeast Anticancer Drug Screen. Data for the rad50 strain (AID 155);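 note: 0% = growth of vehicle-only cultures of the same strain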; conditions: S. cerevisiae rad50 strain growth inhibition; at 50.0 µM; active compounds read high
Outline: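 Growth of the mutant yeast was measured after compound exposure and referenced to vehicle-treated cultures.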

[2] = NCI Yeast Anticancer Drug Screen. Data for the mec2-1 strain (AID 157); conditions: S. cerevisiae mec2-1 strain, at 50.0 µM, active compounds read high
Outline: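 Strain: mec2-1 (DNA repair/cell cycle alteration). Compound exposure, then growth measured; inhibition expressed relative to vehicle.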

[3] = NCI Yeast Anticancer Drug Screen. Data for the sgs1 mgt1 strain (AID 161);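 note: 0% = growth of cultures given vehicle only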; conditions: S. cerevisiae sgs1 mgt1 strain, at 50.0 µM, active compounds read high
Outline: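 Mutant yeast exposed to compound; growth scored against vehicle-only wells.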

[4] = NCI Yeast Anticancer Drug Screen. Data for the cln2 rad14 strain (AID 165);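 note: 0% = growth equal to vehicle treated cultures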; conditions: S. cerevisiae cln2 rad14 strain, at 50.0 µM, active compounds read high
Outline: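 Compounds are applied to the cln2 rad14 yeast strain, and growth is then compared with that of vehicle-treated cultures to give inhibition.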

[5] = NCI Yeast Anticancer Drug Screen. Data for the bub3 strain (AID 167); conditions: S. cerevisiae bub3 mutant strain, at 50.0 µM, active compounds read high
Outline: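 Whole-cell yeast assay. The mutant strain was incubated with compounds, and growth inhibition was determined by comparison with vehicle-treated cells.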

[6] = NCI Yeast Anticancer Drug Screen. Data for the mlh1 rad18 strain (AID 175); conditions: S. cerevisiae mlh1 rad18 strain growth inhibition; at 50.0 µM; active compounds read high
Outline: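 Read-out is yeast growth inhibition, calculated against vehicle-only controls. The compound was applied to a strain engineered with DNA damage repair alterations.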

Compound | growth inhibition [1] | growth inhibition [2] | growth inhibition [3] | growth inhibition [4] | growth inhibition [5] | growth inhibition [6]
CC(C)OP(=O)(OC(C)C)/C(N)=N/Nc1ccc([N+](=O)[O-])cc1 | 25.6% | -0.2% | -5.6% | 2.65% | -3.95% | -7.7%
CC1OC(c2ccccc2)OC1C (stereo unspecified) | 18.6% | -4.65% | -6.9% | -29.9% | -18.9% | 11.8%
O=C(COc1cc(Cl)c(Cl)cc1Cl)Nc1c(Cl)cc(Cl)cc1Cl | 2.5% | 5.8% | -2.75% | -18.6% | -2.15% | 22.7%
CCN(CC)CC(=N)N(CC)c1ccccc1 | 26.5% | 6.95% | 4.7% | 11.9% | 23.8% | 28.5%
Cc1ccc(OC(=O)Nc2ccc(C(=O)O)c(O)c2)cc1 | -10.9% | 8.3% | 9.2% | -6.75% | -4.7% | -5.2%
O=C(O)c1ccc(O)c(C(=O)O)c1 | 12% | 11% | 20.6% | -14.7% | -6.15% | 16.8%
CC(C)(CN1C(=O)C(Cl)=C(Cl)C1=O)CN1C(=O)C(Cl)=C(Cl)C1=O | 1.7% | -5.6% | 6.3% | -20.8% | -5.8% | 9.2%
O=Nc1ccc(O)c2ncccc12 | 7.15% | -9.45% | 15.7% | -26.6% | 1.5% | 31%
C=C1C(=O)C[C@H]2[C@H]3CC[C@H](C(=O)O)[C@]12CC3(C)C | 90.8% (active) | 93.8% (active) | 93.8% (active) | 87.7% (active) | 92.2% (active) | 92.1% (active)
CC(=O)Oc1ccc([N+](=O)[O-])cc1 | 16.9% | 12.7% | 27.4% | -17.7% | -1% | 34%
COC(=O)c1sc(C(=O)OC)c2c1CSC2 | -6% | 5.35% | -18.4% | 2.55% | -8% | 13.2%
O=C(OCc1ccccc1)N(CCCCN(CCCNC(=O)C(F)(F)F)C(=O)OCc1ccccc1)CCCNC(=O)C(F)(F)F | -14.8% | -9.7% | 21.4% | 20.4% | 21.8% | -33.8%
O=P1(c2ccccc2)C(c2ccccc2)=CC=C1c1ccccc1 | 23.4% | 9.8% | 18.1% | 6.6% | 12.3% | 31.2%
CC1(C)OCC(C2CCC3(C)C4=CCC5C(C)(C)C(O)CCC5(C)C4CCC23C)CC(O)C1O (stereo unspecified) | 59.6% | 57% | 72.3% (active) | 76.5% (active) | 64.8% | 31.9%
COC(=O)C(=O)C(C(C)=O)C(=O)C(=O)Nc1ccc(C)cc1C (stereo unspecified) | 19.1% | 14.1% | 1.95% | 15.2% | 26.1% | 17.9%
Cn1cc(C(C)(c2ccccc2)c2cn(C)c3ccccc23)c2ccccc21 | -13.8% | -6% | -4.25% | -24.2% | -5.6% | -11%
O=CN(C1CCCCC1)C1CCCCC1 | 14.6% | 15.6% | 11% | 8.8% | 1.5% | 0%
C[N+](C)(CC(=O)Nc1cc(C(F)(F)F)cc(C(F)(F)F)c1)CC(=O)Nc1ccc(Cl)c(C(F)(F)F)c1 | 99.5% (active) | 99.8% (active) | 99.8% (active) | 99.3% (active) | 99.4% (active) | 99.5% (active)
CC1CC(NN(C)C)C2(C(N)=O)C(N)=NC(=O)C12C#N (stereo unspecified) | 5.45% | 9.15% | -23.9% | 3.8% | -24.7% | -46.1%
COC(=O)C1=C(O)C(C(=O)OC)[C@@]2(O)[C@@H](C(=O)OC)[C@H](C)C[C@@H]1[C@@H]2C(=O)OC (stereo partly specified) | 41.6% | 15.4% | 47% | -1.05% | 23.1% | 38.5%
O=C1c2ccccc2C(=O)C1(O)c1c[nH]c2ccccc12 | -1.55% | 12.1% | 4.25% | 6.85% | -18% | 23.6%

Compound | growth inhibition [1] | growth inhibition [2] | growth inhibition [3] | growth inhibition [4] | growth inhibition [5] | growth inhibition [6]
CCCCCCCCCCCCCCCCNC(=O)C(C)O (stereo unspecified) | 23.9% | 3.2% | 17.2% | -13.9% | 7.7% | 30.4%
O=C(COC(=O)c1cccc([N+](=O)[O-])c1)c1ccc(Br)cc1 | 6.55% | 20.3% | 1.55% | -16.2% | 7.3% | 5.8%
CC1(C)S[C@@H]2[C@H](NC(=O)/C=C/c3ccccc3)C(=O)N2[C@H]1C(=O)O | 15.3% | 9.5% | 9.2% | 0.6% | 25.6% | -5.5%
CCN(CC)CCOc1cccc(O)c1 | -5.95% | -16.1% | -12.1% | -50.5% | -8.3% | -2.9%
CC(C)c1ccccc1OC(=O)NC1CCCCC1 | 1.9% | 20.7% | 7.25% | 0.15% | 14.7% | 3.95%
CC1(c2ccccc2)OCCS1 (stereo unspecified) | 40.7% | 21.1% | 19.8% | 14.6% | 1.1% | 28.8%
Nc1nc2ccc([N+](=O)[O-])cc2s1 | 6.15% | -6.45% | 10.8% | -18.4% | -12.8% | -8.1%
COc1ccc(C23C(=O)c4ccccc4N2O[C@H]2C(=O)N(c4ccccc4)C(=O)[C@H]23)cc1 (stereo partly specified) | -22.2% | 20.1% | -36.5% | 7.9% | -30.6% | -21.1%
COC(=O)c1ccc(SCCC(=O)CO)cc1 | 19.4% | 15.9% | -4.6% | 5.35% | 13% | 23.9%
NC(=S)n1nc(-c2ccccc2)c(N=Nc2ccc(Br)cc2)c1-c1ccccc1 | 38.6% | 3.8% | 21.7% | 15.4% | 14.2% | 12.4%
Cc1ccc2sc3nc4ccccc4nc3c2c1 | 12.1% | 3.5% | -1.95% | -4.25% | 5.8% | -1.25%
COc1ccccc1NC(=O)C1=C(C)NC(C)=C(C(=O)Nc2ccccc2OC)C1c1ccccc1Cl | 11.3% | -4.4% | 3.85% | 17.9% | -6.45% | 23.4%
C[C@H](CCC(=O)NCC(=O)O)[C@H]1CC[C@H]2[C@@H]3[C@H](O)C[C@@H]4C[C@H](O)CC[C@]4(C)[C@H]3CC[C@]12C | 14.2% | -13.4% | 0.15% | 4.05% | -0.3% | 6.5%
CCOC(=O)/C(O)=C\c1cc(Br)c(OC)cc1[N+](=O)[O-] | 54.6% | 49.7% | 58.4% | 9.6% | 30.8% | 64%
O=C(Nc1ccc(F)c([N+](=O)[O-])c1)Nc1ccccc1C(F)(F)F | 3.95% | 29.6% | 33.8% | -3.5% | 31.3% | 25.8%
CC(C)CC(=O)NS(=O)(=O)c1ccccc1 | -6.15% | 5.05% | -3.05% | 5.2% | -17.4% | -22.2%
Fc1ccccc1-c1ccccc1 | -26.4% | -1.5% | -13.5% | -37.5% | -10.8% | -11.2%
O=C(Nc1cccc2c(NC(=O)N3CCCCC3)cccc12)N1CCCCC1 | -16.2% | -26.2% | 1.25% | 4.1% | 9.55% | 2.8%
O=C(O)CCc1ccccc1C(=O)O | 19.6% | -19.6% | -2% | -9.8% | -10.1% | 9.5%
N#Cc1cccc(C2SCc3nc4ccccc4n32)c1 (stereo unspecified) | -1.1% | -8.9% | 25.9% | 23.1% | 4.8% | 18.1%
